17 molecules from PubChem BioAssay (EPA / NIEHS) can be followed below.

Each structure is given as a SMILES string. “And” between values parts separate entries of the source, which are not always exact repeats. Identical values can stand only once. Some compounds were tested as several samples or in several runs, with calls that do not always agree. The source made the active and inactive calls. The calls were made as follows: active = hit-call score of the fitted dose curve at least 0.9, where 1 is the maximum; inactive = score below 0.9.

Assay [1] can be described thus: ATG_NFI_CIS: Attagene CIS-FACTORIAL HepG2 Assay for human Nuclear Factor I (NFI) (AID 2282989). Conditions: HepG2 cis-regulatory reporter, NFI response element transcription; actives raise or lower the signal. A digest of the protocol: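 HepG2 cells transiently transfected with cis-element-driven multiplexed reporter transcription units, dosed for 24 h. Reporter mRNA quantified by RT-PCR, fluorescent labelling, HpaI digestion and capillary electrophoresis; bidirectional fit versus DMSO baseline.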

Assay [2] in a line: ATG_NF_kB_CIS: Attagene CIS-FACTORIAL HepG2 Assay for human Nuclear Factor Kappa B (NF-kB) (AID 2282991). Conditions: HepG2 Attagene cis-factorial NF-kB reporter mRNA; actives raise or lower the signal. A digest of the protocol:
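DMSO served as negative control and baseline for bidirectional curve fitting. Transiently transfected HepG2 cells were dosed for 24 h, then reporter transcripts were measured by RT-PCR with capillary electrophoresis detection.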

A short description of assay [3]: ATG_NRF2_ARE_CIS: Attagene CIS-FACTORIAL HepG2 Assay for human Nuclear Factor Erythroid 2 Related Factor 2 (NFR2) response to Antioxidant Response Elements (ARE) (AID 2282992).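 As to AC50: reporter mRNA level measured by RT-PCR and capillary electrophoresis fluorescence.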 Conditions: HepG2 Attagene ARE/NRF2 reporter, transcription factor activity; actives raise or lower the signal. Put shortly:
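Fluorescence intensity of reporter-specific cDNA fragments, separated by capillary electrophoresis, reflects mRNA induction in transfected HepG2 cells at 24 h. Activity is fitted bidirectionally, DMSO serving as baseline.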

Assay [4] in a line: ATG_Oct_MLP_CIS: Attagene CIS-FACTORIAL HepG2 Assay for human Octamer-Binding Transcription Factor (Oct) (AID 2282993). Conditions: HepG2 Attagene cis-factorial Oct reporter, mRNA; actives raise or lower the signal. A digest of the protocol:
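HepG2 cells transiently transfected with cis-promoter-driven multiplexed reporter transcription units, dosed for 24 h. Reporter mRNA quantified by RT-PCR, fluorescent labelling, HpaI digestion and capillary electrophoresis; bidirectional fits versus DMSO baseline.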

Assay [5] deals with Cellular tumor antigen p53 (Homo sapiens) (UniProt P04637). In words: ATG_p53_CIS: Attagene CIS-FACTORIAL HepG2 Assay for human p53 Transcription Factor (AID 2282994). Conditions: HepG2 p53 cis-element reporter, Attagene mRNA; actives raise or lower the signal. A digest of the protocol: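 Transiently transfected HepG2 (multiple cis reporter transcription units); exposure 24 h; reporter RNA via RT-PCR, 6-FAM extension, 2 h HpaI digest at 37 C, CE detection; DMSO baseline.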
Chain of Cellular tumor antigen p53 (Homo sapiens) (P04637 whole entry, looked up): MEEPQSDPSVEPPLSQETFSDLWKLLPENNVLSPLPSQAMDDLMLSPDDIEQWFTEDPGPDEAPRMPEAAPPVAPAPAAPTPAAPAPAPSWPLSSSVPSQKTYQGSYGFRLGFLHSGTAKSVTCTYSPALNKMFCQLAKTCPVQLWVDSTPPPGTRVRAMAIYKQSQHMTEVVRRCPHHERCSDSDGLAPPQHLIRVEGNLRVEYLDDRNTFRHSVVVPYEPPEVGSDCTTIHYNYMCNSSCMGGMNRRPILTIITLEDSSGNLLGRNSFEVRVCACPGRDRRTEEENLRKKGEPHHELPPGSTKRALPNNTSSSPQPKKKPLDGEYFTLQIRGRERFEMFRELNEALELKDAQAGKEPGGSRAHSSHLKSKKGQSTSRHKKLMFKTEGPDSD

The nature of assay [6]: BSK_3C_TissueFactor: BioMAP Diversity Plus: 3C Assay for Tissue Factor Biomarker Activity (AID 2282997). The conditions noted are these: BioMAP 3C HUVEC, tissue factor biomarker readout; actives raise or lower the signal. Put shortly: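 In this endothelial system, HUVEC are treated for 24 h and Tissue Factor is assessed by ELISA, normalised to DMSO.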
A short description of assay [7]: BSK_3C_uPAR: BioMAP Diversity Plus: 3C Assay for Urokinase-type plasminogen activator receptor (uPAR) Biomarker Activity (AID 2282998). The conditions noted are these: BioMAP 3C HUVEC, uPAR biomarker ELISA; actives raise or lower the signal. A digest of the protocol: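 Human umbilical vein endothelial primary cells were exposed to test chemical for 24 h. Cell-surface uPAR was then quantified by ELISA, and responses were fitted bidirectionally against DMSO as negative control and baseline.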
On the technique in general: In an ELISA, binding on a coated surface is turned into a signal by an enzyme label.

Assay [8] in a line: BSK_3C_VCAM1: BioMAP Diversity Plus: 3C Assay for Vascular cell adhesion molecule 1 (VCAM1) Biomarker Activity (AID 2282999). Conditions: BioMAP 3C HUVEC, VCAM1 ELISA, cytokine-stimulated; actives raise or lower the signal. Put shortly: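 Activity fitted in both directions relative to DMSO, with ELISA measurement of the surface marker on primary HUVEC (3C) at 24 h post-treatment; parallel SRB staining (0.1% SRB, TCA-fixed, 560 nm) flagged overt cytotoxicity.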

Assay [9] in a line: BSK_4H_Eotaxin3: BioMAP Diversity Plus: 4H Assay for Eotaxin 3 Biomarker Activity (AID 2283000).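 As to outcome: CCL26 protein level quantified by ELISA in parallel with SRB cytotoxicity check.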 The conditions noted are these: primary human endothelial cells (HUVEC); actives raise or lower the signal. Put shortly:
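ELISA quantitation of CCL26 (Eotaxin-3) protein from chemically dosed human vascular endothelial cells at 24 h; increases and decreases both scored relative to DMSO-treated baseline.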

For assay [10], the target named is Myc proto-oncogene protein (Homo sapiens) (UniProt P01106). The assay can be described thus: ATG_Myc_CIS: Attagene CIS-FACTORIAL HepG2 Assay for human Myelocytomatosis (Myc) Proto-Oncogene Transcription Factor (AID 2282990). Conditions: HepG2, Attagene cis-reporter transcription factor activity; actives raise or lower the signal. A digest of the protocol:
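HepG2, transient MRTU transfection (cis promoters, endogenous TFs); 24 h dosing; TriZol RNA → oligo(dT) RT → PCR → 6-FAM primer extension → HpaI cut → CE. Bidirectional fit vs DMSO.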

Chain of Myc proto-oncogene protein (Homo sapiens) (P01106 whole entry, looked up): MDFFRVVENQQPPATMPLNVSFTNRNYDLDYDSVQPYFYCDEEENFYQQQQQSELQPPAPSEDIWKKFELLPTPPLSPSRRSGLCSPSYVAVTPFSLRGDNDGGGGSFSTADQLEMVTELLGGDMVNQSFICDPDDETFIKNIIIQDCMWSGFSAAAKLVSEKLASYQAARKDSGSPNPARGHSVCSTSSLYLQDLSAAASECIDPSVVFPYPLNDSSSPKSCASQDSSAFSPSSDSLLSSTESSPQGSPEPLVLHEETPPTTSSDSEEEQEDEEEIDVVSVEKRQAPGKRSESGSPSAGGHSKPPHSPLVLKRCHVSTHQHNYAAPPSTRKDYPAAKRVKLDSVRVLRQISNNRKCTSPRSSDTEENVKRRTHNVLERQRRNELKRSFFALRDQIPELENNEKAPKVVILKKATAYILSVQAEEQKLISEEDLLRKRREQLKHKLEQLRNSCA

For `NC(=O)N(O)[C@@H]1C=C[C@H](Oc2cccc(Oc3ccc(F)cc3)c2)C1`, the call in assay [1], in assay [2], in assay [5], in assay [6], in [7] and in [8] was inactive. For the same molecule, the result in [9] was inactive. The AC50 (as a rule, the concentration giving half of the maximal activity seen) in assay [3] was 20.6 µM (active); in assay [4], 33 µM (active).
As for `COCC(C)O` (stereo not given), the molecule was classed as inactive in assay [10], in assay [2], in [3], in assay [4], in [5] and in assay [6]. Also, the result in assay [7], in [8] and in assay [9] was inactive.
Turning to `Cc1cc(C)c(O)c(C)c1`, the AC50 in [3] was 27.7 µM (active); in assay [4], 100 µM (active). In addition, the result in assay [5], in assay [6], in assay [7], in [8] and in [9] was inactive.
As for `CN1CCN(c2ccccc2/C=C2\SCCN(c3ccc(Cl)c(Cl)c3)C2=O)CC1`, the molecule was called inactive in assay [2], in assay [4], in assay [5], in assay [8] and in [9]. Besides, the AC50 in assay [3] was 3.7 µM (active); in assay [6], 6.4 µM (active); in [7], 16.2 µM (active).
Consider `CC[C@H](C)[C@@H](C(=O)O)n1sc2ccccc2c1=O`, for which the result in [10], in assay [4], in assay [5], in [6], in [7] and in assay [8] was inactive. Further, the result in assay [9] was inactive. Moreover, the AC50 in assay [3] is 73.8 µM (active).
On to `CCN(CC)CCNc1ccc(CNC=O)c2sc3ccc(OC)cc3c(=O)c12`, for which the AC50 in assay [3] is 0.0735 µM (active); in assay [4], 0.842 µM (active); in assay [5], 0.117 µM (active); in assay [6], 31.2 µM (active); in [7] it was 12.3 µM (active); in assay [8], 26.8 µM (active). Further, the half-maximal activity concentration (AC50) in [9] is 29.2 µM (active).
With `CN(C)C=O`, the outcome in assay [10], in [2], in [3], in assay [4], in assay [5] and in assay [6] was inactive. Besides, the outcome in assay [7], in assay [8] and in assay [9] was inactive.
Regarding `CC#C[C@]1(O)CC[C@H]2[C@@H]3CCC4=CC(=O)CCC4=C3[C@@H](c3ccc(N(C)C)cc3)C[C@@]21C`, the AC50 in assay [2] is 67.9 µM (active); in assay [3], 28.1 µM (active) [middle of 4 runs]; in [7], 31.2 µM (active); in assay [8], 32.2 µM (active); in assay [9], 38.1 µM (active). Moreover, the molecule was called inactive in assay [2] and in [6].
On to `NCC(F)(F)C(F)(F)C(F)(F)C(F)(F)C(F)(F)C(F)(F)C(F)(F)F`, for which the molecule was called inactive in assay [10], in assay [2], in assay [3], in [4], in [5] and in [6]. The result in assay [7], in assay [8] and in assay [9] was inactive.
In the case of `CC(C)(C)CC(C)(C)c1ccc(O)c(-n2nc3ccccc3n2)c1`, the result in [10], in assay [2], in [5], in assay [6], in assay [7] and in assay [8] was inactive. Moreover, the result in assay [9] was inactive. The AC50 in assay [3] is 36.4 µM (active); in assay [4], 78.5 µM (active).
Turning to `OCCC(F)(F)C(F)(F)C(F)(F)C(F)(F)C(F)(F)C(F)(F)F`, the result in assay [10], in [3], in assay [4], in assay [5], in assay [6] and in assay [7] was inactive. In addition, the result in assay [8] and in assay [9] was inactive. In addition, the AC50 was 50.3 µM (active) in assay [3]; 136 µM (active) in [4]; 46.3 µM (active) and 30 µM (active) in assay [6]; 43.6 µM (active) and 47.3 µM (active) in assay [7]; 51.7 µM (active) in assay [8]; 0.436 µM (active) in [9].
On to `CCCCCCCCCCCCc1ccccc1S(=O)(=O)O`, for which the molecule was called inactive in assay [2], in assay [3], in [4], in [5], in assay [6] and in [7]. Besides, the outcome in assay [8] and in assay [9] was inactive.
For the molecule `CCCOC(=O)c1ccc(O)cc1`, the values for the AC50 in [3] and in [4] were 77.7 µM (active) and 168 µM (active), respectively. Moreover, the outcome in [3], in assay [4], in assay [5], in assay [6], in assay [7] and in assay [8] was inactive. Further, the outcome in assay [9] was inactive.
Turning to `O=[N+]([O-])c1ccc(O)cc1`, the outcome in [10], in assay [2], in assay [3], in assay [4], in [5] and in [6] was inactive. The result in assay [7], in [8] and in [9] was inactive.
Turning to `C=C(C)C(=O)OCCC(F)(F)C(F)(F)C(F)(F)C(F)(F)C(F)(F)C(F)(F)F`, the molecule was classed as inactive in assay [2], in [3], in assay [4], in assay [5], in assay [6] and in assay [7]. Further, the result in assay [8] and in assay [9] was inactive. The AC50 in assay [9] was 20 µM (active).
Regarding `Oc1cccc(O)c1`, the molecule was called inactive in assay [10], in assay [2], in [3], in assay [4], in assay [5] and in [6]. Also, the result in assay [7], in assay [8] and in assay [9] was inactive.
As to `O=C1OC2(c3ccccc31)c1cc(Br)c(O)c(Br)c1Oc1c2cc(Br)c(O)c1Br`, the molecule was called inactive in [10], in [2], in [3] and in assay [4]. The AC50 in assay [4] is 66.2 µM (active).
